Inconclusive results are not listed. Active and inactive are the calls of the source. Unless noted, the call rests on the fitted dose curve; in most records, active means well fitted curve in the direction sought with a large enough effect in the repeat runs; inconclusive means weak or mixed curves; inactive means no such curve, though single readings can be large; an effect the other way counts as inactive or inconclusive.
Experiments:
[1] = target: Luciferin 4-monooxygenase (Photinus pyralis) (UniProt P08659); assay: qHTS assay to identify small molecule inhibitors of firefly luciferase (AID 1224835); further: nearly all actives have a fitted effect of over 25% in size; further: potency means the concentration at half of the fitted maximal effect; on activity change, negative = inhibition: series mostly up to about 120 µM
Luciferin 4-monooxygenase (Photinus pyralis), sequence (P08659 whole entry, looked up): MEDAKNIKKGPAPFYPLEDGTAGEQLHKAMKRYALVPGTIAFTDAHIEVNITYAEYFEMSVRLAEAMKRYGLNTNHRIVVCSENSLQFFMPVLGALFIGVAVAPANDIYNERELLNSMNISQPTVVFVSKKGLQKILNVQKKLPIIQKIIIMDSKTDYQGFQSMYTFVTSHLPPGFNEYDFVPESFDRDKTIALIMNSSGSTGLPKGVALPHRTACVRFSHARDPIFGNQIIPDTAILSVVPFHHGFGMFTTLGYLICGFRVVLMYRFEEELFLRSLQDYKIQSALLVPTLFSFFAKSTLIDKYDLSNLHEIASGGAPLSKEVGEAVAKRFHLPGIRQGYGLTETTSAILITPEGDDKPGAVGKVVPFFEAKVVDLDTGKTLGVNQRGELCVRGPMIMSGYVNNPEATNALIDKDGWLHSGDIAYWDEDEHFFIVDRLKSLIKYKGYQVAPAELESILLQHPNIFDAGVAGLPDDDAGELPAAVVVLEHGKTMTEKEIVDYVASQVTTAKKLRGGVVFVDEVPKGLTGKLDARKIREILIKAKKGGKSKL
Procedure, shortened: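 Biochemical qHTS: compounds run as interplate titrations against purified firefly enzyme, with D-luciferin and ATP each at its KM concentration. Light output recorded by CCD imaging.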

[2] = qHTS assay to identify small molecule agonists of the constitutive androstane receptor (CAR) signaling pathway - cell viability counter screen (AID 1224836); further: nearly all actives have a fitted effect of over 45% in size; further: potency means the concentration at half of the fitted maximal effect; on viability change, negative = cytotoxic: series mostly up to about 92 µM
Procedure, shortened: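 Cells were seeded and incubated 4 hrs. Compounds were added across 15 concentrations together with PK11195 at 0.75 uM final. Plates were incubated 23 hrs at 37 C. CellTiter-Fluor was added and fluorescence measured.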

[3] = qHTS assay to identify small molecule antagonists of the constitutive androstane receptor (CAR) signaling pathway - cell viability counter screen (AID 1224837); further: nearly all actives have a fitted effect of over 45% in size; further: potency means the concentration at half of the fitted maximal effect; on activity change, negative = cytotoxicity: series mostly up to about 92 µM
Procedure, shortened: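 Read-out: CellTiter-Fluor fluorescence after 23 hr at 37 C/5% CO2. Cells: HepG2 double-stable for hCAR and CYP2B6-2.2kb. Compounds tested at 15 concentrations in the presence of CITCO, final concentration 50 nM.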

[4] = target: Nuclear receptor subfamily 1 group I member 3 (Homo sapiens) (UniProt Q14994); assay: qHTS assay to identify small molecule antagonists of the constitutive androstane receptor (CAR) signaling pathway (AID 1224838);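 further: HepG2 cells stably expressing hCAR with CYP2B6 luciferase reporter stimulated by CITCO; nearly all actives have a fitted effect of over 40% in size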; further: potency means the concentration at half of the fitted maximal effect
Nuclear receptor subfamily 1 group I member 3 (Homo sapiens), sequence (Q14994 whole entry, looked up): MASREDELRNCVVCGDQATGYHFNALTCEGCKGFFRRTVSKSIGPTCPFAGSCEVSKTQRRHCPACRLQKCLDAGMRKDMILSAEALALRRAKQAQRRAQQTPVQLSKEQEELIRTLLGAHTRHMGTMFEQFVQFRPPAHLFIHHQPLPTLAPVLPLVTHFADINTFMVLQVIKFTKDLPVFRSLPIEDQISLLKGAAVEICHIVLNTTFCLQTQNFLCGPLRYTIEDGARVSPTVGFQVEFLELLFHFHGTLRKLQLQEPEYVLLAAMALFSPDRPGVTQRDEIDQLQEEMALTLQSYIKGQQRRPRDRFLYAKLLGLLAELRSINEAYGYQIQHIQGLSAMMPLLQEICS
Procedure, shortened: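 Read-out: ONE-Glo luciferase luminescence after 30 min at room temperature. HepG2-CYP2B6-hCAR double-stable cells, compounds in 15-point titration plus 50 nM CITCO final, 24 h at 37 C/5% CO2.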

[5] = target: Nuclear receptor subfamily 1 group I member 3 (Homo sapiens) (UniProt Q14994); assay: qHTS assay to identify small molecule agonists of the constitutive androstane receptor (CAR) signaling pathway (AID 1224839);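 further: HepG2 cells stably carrying human CAR and a CYP2B6 luciferase reporter; series mostly up to about 92 µM; nearly all actives have a fitted effect of over 15% in size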
Procedure, shortened: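 Cells were plated and incubated 4 hrs, then dosed with compounds at 15 concentrations. PK11195 was added to 0.75 uM final. After 24 hrs at 37 C, luciferase luminescence was measured.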

[6] = qHTS assay to identify small molecule antagonists of the estrogen related receptor signaling pathway with the pleiotropic PPARgamma coactivator (PGC) from Tox21 10K library - cell viability counter screen (AID 1224840; active means well fitted cell-killing curve with a large enough effect in the repeat runs, not every such curve was filed as active; further: nearly all actives have a fitted effect of over 40% in size; further: potency means the concentration at half of the fitted maximal effect)
Procedure, shortened: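 Fluorescence read-out of CellTiter-Fluor viability reagent, added after cells had been exposed to compound in DMSO for 17.5 h at 37 C; 30 min development at 37 C/5% CO2. Cells: PGC/ERR line, 2,000/well.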

[7] = qHTS assay to identify small molecule antagonists of the estrogen related receptor signaling pathway with the pleiotropic PPARgamma coactivator (PGC) from Tox21 10K library (AID 1224841; call rule not given here; further: actives are mostly falling curves and most rising ones were filed inactive; nearly all actives have a fitted effect of over 50% in size; further: potency means the concentration at half of the fitted maximal effect; on activity, negative = inhibition: series mostly up to about 92 µM)
Procedure, shortened: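 Luminescence read-out (One-Glo luciferase reagent, 30 min at room temperature) from PGC/ERR cells exposed to DMSO-dissolved test compounds for 18 h at 37 C; cells, 2,000 per well, had been preincubated 6 h before compound transfer.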

[8] = qHTS assay to identify small molecule agonists of the estrogen related receptor signaling pathway with the pleiotropic PPARgamma coactivator (PGC) from Tox21 10K library (AID 1224842); further: nearly all actives have a fitted effect of over 15% in size
Procedure, shortened: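 PGC/ERR reporter cell line, 2,000 cells per well, incubated 6 h at 37 C before 23 nL compound in DMSO was added. After 18 h at 37 C, One-Glo luminescence read following 30 min at room temperature.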

[9] = target: Thyrotropin receptor (Homo sapiens) (UniProt P16473); assay: qHTS assay to identify small molecule agonists of the thyroid stimulating hormone receptor (TSHR) signaling pathway (AID 1224843; calls by dose curve; further: nearly all actives have a fitted effect of over 45% in size)
Thyrotropin receptor (Homo sapiens), sequence (P16473 whole entry, looked up): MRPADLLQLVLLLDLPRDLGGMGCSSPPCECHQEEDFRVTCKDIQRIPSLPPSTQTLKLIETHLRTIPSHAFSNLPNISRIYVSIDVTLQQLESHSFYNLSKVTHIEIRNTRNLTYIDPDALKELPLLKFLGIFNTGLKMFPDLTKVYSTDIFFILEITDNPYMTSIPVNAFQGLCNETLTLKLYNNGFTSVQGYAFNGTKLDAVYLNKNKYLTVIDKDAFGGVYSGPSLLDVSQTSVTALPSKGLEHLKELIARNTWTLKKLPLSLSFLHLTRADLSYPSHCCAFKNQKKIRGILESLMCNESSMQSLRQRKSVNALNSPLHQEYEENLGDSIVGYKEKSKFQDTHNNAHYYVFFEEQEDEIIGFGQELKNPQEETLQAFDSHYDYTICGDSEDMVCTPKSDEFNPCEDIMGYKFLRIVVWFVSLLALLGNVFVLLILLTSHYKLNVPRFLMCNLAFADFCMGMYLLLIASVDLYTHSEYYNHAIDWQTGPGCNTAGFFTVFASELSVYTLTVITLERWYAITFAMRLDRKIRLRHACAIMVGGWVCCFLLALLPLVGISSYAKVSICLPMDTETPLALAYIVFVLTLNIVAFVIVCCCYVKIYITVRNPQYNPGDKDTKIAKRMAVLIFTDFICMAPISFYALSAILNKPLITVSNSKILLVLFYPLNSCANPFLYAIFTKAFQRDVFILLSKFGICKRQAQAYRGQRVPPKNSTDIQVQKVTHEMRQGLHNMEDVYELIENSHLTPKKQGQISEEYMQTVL
Procedure, shortened: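 HEK293/TSHR, 800 cells/well; cpd 30 min RT; add cAMP-d2 + anti-cAMP-cryptate, 1 h RT; fluorescence read on plate reader. 15-pt titration, n=3.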

[10] = qHTS assay to identify small molecule agonists of the hypoxia (HIF-1) signaling pathway - cell viability counter screen (AID 1224844; calls by dose curve; further: nearly all actives have a fitted effect of over 50% in size; further: potency means the concentration at half of the fitted maximal effect)
Procedure, shortened: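 CellTiter-Glo luminescence read-out, 30 min RT, taken in the same wells as the beta-lactamase HRE reporter assay; HRE-bla ME-180 cells, 0.5% dialyzed FBS, 17 hr compound treatment at 37C, 5% CO2.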
On the % scale 0 is the no-effect control and ±100 the full control effect.

CC(COC(=O)c1ccccc1)OC(=O)c1ccccc1 (stereo not given)
inactive: Potency [1] | Potency [2] | Potency [3] | Potency [4] | Potency [5] | Potency [6] | Potency [7] | Potency [8] | Potency [9] | Potency [10]

O=C1C=CC(=O)N1c1ccccc1
active: Potency [1] 22.4 µM | Potency [2] 54.5 µM | Potency [3] 27.3 µM | Potency [4] 27.3 µM | Potency [6] 30.6 µM | Potency [7] 54.5 µM | Potency [10] 21.9 µM
inactive: Potency [5] | Potency [8]

CCOC(OCC)C(=O)c1ccccc1
inactive: Potency [1] | Potency [2] | Potency [3] | Potency [4] | Potency [5] | Potency [6] | Potency [7] | Potency [8] | Potency [10]

CC1(C)COCN1
inactive: Potency [1] | Potency [2] | Potency [3] | Potency [4] | Potency [5] | Potency [6] | Potency [7] | Potency [8] | Potency [9] | Potency [10]

NCCCCCCNCCCCCCN
inactive: Potency [1] | Potency [2] | Potency [3] | Potency [4] | Potency [5] | Potency [6] | Potency [7] | Potency [8] | Potency [10]

CCN1CCN(c2cc(-c3ccc(F)cc3)c3c(n2)CCCCCC3)CC1
inactive: activity change, negative = inhibition [1] -0.963% [at 23.6 µM] | viability change, negative = cytotoxic [2] 4.47% [at 19 µM] | activity change, negative = cytotoxicity [3] 3.17% [at 19 µM] | activity, negative = inhibition [4] 16.5% [at 19 µM] | activation [5] -1.24% [at 19 µM] | viability change, negative = cytotoxic [6] 18% [at 19 µM] | activity, negative = inhibition [7] 3.89% [at 19 µM] | activation [8] -0.232% [at 19 µM] | activation [9] -12.2% [at 19 µM] | activity change, negative = cytotoxicity [10] 0.919% [at 15.8 µM]

CCO[Si](C)(C)OCC
inactive: Potency [1] | Potency [2] | Potency [3] | Potency [4] | Potency [5] | Potency [6] | Potency [8] | Potency [9] | Potency [10]
active: Potency [7] 24.3 µM

Cc1ccc(O)cn1
inactive: Potency [1] | Potency [2] | Potency [3] | Potency [4] | Potency [5] | Potency [6] | Potency [7] | Potency [8] | Potency [9] | Potency [10]

CC1=CCC(=O)O1
inactive: Potency [1] | Potency [2] | Potency [3] | Potency [4] | Potency [5] | Potency [6] | Potency [7] | Potency [8] | Potency [9] | Potency [10]

CN1CCN(C2Cc3ccccc3Sc3ccc(Cl)cc32)CC1 (stereo not given)
active: Potency [10] 23.9 µM
inactive: Potency [1] | Potency [2] | Potency [3] | Potency [4] | Potency [5] | Potency [6] | Potency [7] | Potency [8] | Potency [9]

CCCCOC(=O)C(C)CC (stereo not given)
inactive: Potency [1] | Potency [2] | Potency [3] | Potency [4] | Potency [5] | Potency [6] | Potency [7] | Potency [8] | Potency [9] | Potency [10]

CCCCOCC
inactive: Potency [1] | Potency [2] | Potency [3] | Potency [4] | Potency [5] | Potency [6] | Potency [7] | Potency [8] | Potency [9] | Potency [10]

CN1CN(C)CN(C)C1
inactive: Potency [1] | Potency [2] | Potency [3] | Potency [4] | Potency [5] | Potency [6] | Potency [7] | Potency [8] | Potency [9] | Potency [10]

O=c1cccc[nH]1
inactive: Potency [1] | Potency [2] | Potency [3] | Potency [4] | Potency [5] | Potency [6] | Potency [7] | Potency [8] | Potency [9] | Potency [10]

CCCCCCCC/C=C/CCCOC(C)=O
inactive: Potency [1] | Potency [2] | Potency [3] | Potency [4] | Potency [5] | Potency [6] | Potency [7] | Potency [8] | Potency [9] | Potency [10]

ClC/C=C\CCl
inactive: Potency [1] | Potency [2] | Potency [3] | Potency [4] | Potency [5] | Potency [6] | Potency [7] | Potency [8] | Potency [9] | Potency [10]

COC(=O)NCCC[Si](OC)(OC)OC
inactive: Potency [1] | Potency [2] | Potency [3] | Potency [4] | Potency [5] | Potency [6] | Potency [7] | Potency [8] | Potency [9]

CCCC(CC)CCCCCCCN (stereo not given)
active: Potency [10] 50.2 µM
inactive: Potency [1] | Potency [2] | Potency [3] | Potency [4] | Potency [5] | Potency [6] | Potency [7] | Potency [8]

c1cc[nH]c1
inactive: Potency [1] | Potency [2] | Potency [3] | Potency [4] | Potency [5] | Potency [6] | Potency [7] | Potency [8] | Potency [9] | Potency [10]

C[Si](C)(C)Cl
inactive: Potency [1] | Potency [2] | Potency [3] | Potency [4] | Potency [5] | Potency [6] | Potency [7] | Potency [8] | Potency [9] | Potency [10]

NC(=O)c1ccccc1N
inactive: Potency [1] | Potency [2] | Potency [3] | Potency [4] | Potency [5] | Potency [6] | Potency [7] | Potency [8] | Potency [9] | Potency [10]

Reference: PubChem BioAssay (Tox21)
